These results are taken from PubChem BioAssay (NCI).

Assay in all cases: NCI-60 one-dose screen, 48 h (100 = growth as untreated, 0 = no growth, -100 = all killed)
Holding throughout (conditions): 10 µM unless noted

Assay [1] concerns NCI-H23 lung.
In assay [2] the test system is NCI-H226 lung.
Assay [3] relates to NCI-H322M lung.
Assay [4] has as its system HOP-62 NSCLC.
Assay [5] has as its system NCI-H460 lung.
The test system of assay [6] is HOP-92 NSCLC.
In assay [7] the test system is A549/ATCC NSCLC.
The subject of assay [8] is 786-0 renal.
Assay [9] relates to COLO 205 colon.
The test system of assay [10] is DU-145 prostate.
Assay [11] concerns K-562 leukemia.
The test system of assay [12] is MALME-3M melanoma.
The test system of assay [13] is MDA-MB-231 breast.
Assay [14] relates to SF-268 CNS.
For assay [15], the system named is SF-295 CNS.
The test system of assay [16] is SF-539 CNS.
For assay [17], the system named is UACC-257 melanoma.
Assay [18] concerns M14 melanoma.
Assay [19] deals with NCI-H522 lung.
Assay [20] deals with RXF 393 renal.

Compounds without any hit were thinned out: in the full panel of roughly 83,000, 20% have a hit.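 Note: values are percent growth. 100 is the growth of untreated cells, values between 100 and 0 indicate rising inhibition; between -100 and 0 indicates cell death.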 A number with no mark means an inactive call. The source made the active and inactive calls. The calls were made as follows: active = growth percent below 10; inactive = the rest.

With `COc1cc(-c2nc3sccn3c2-c2ccnc(NCCNS(=O)(=O)c3ccc(F)cc3)n2)ccc1F`, the growth is 13% in assay [1]; 3.23% (active) in assay [2]; 29.7% in [3]; 32.3% in [4]; 13.6% in assay [5]; 18.8% in assay [6]. In addition, the growth is 5.95% (active) in assay [7]; 30.9% in assay [8]; 5.45% (active) in assay [9]; 19.6% in assay [10]; 5.81% (active) in [11]; -34.2% (active) in assay [12]. Also, the growth is 22.3% in assay [13]; 19% in assay [14]; 4.27% (active) in assay [15]; 31.2% in assay [16]; -12.7% (active) in [17]; 9.49% (active) in [18].
In the case of `COc1ccc(C2=C(c3ccccc3)c3ccc(OC(C)=O)cc3OC2(C)C)cc1`, the growth in assay [1] is 79.8%; in [2] it was 86.3%; in [3] it was 102%; in assay [4], 107%; in assay [5] it was 84.8%; in assay [6] it was 81.1%. In addition, the growth in [19] was 88.8%; in [8], 101%; in assay [9], 108%; in [10], 105%; in assay [12] it was 107%; in assay [13], 68.2%. Besides, the growth was 95.8% in assay [20]; 102% in assay [14]; 72.3% in assay [15]; 102% in assay [16]; 145% in assay [17]; 110% in assay [18].
As to `Cn1ncc2c(Nc3ccccc3Cl)nc(Cl)nc21`, the growth was 100% in assay [1]; 88.4% in assay [2]; 87.3% in [3]; 98.2% in [4]; 114% in assay [5]; 72.8% in assay [6]. Further, the growth in assay [7] is 103%; in assay [8] it was 103%; in assay [9] it was 127%; in assay [10] it was 139%; in assay [12], 122%; in assay [13], 87%. Besides, the growth in assay [14] was 114%; in assay [15] it was 103%; in assay [16], 102%; in assay [17] it was 128%; in assay [18], 124%.
For the compound `CN1CCN(c2ccc(NC3=C(Cl)C(=O)c4ncccc4C3=O)cc2C#N)CC1`, the growth in assay [1] was 51%; in assay [2] it was 94%; in [3], 103%; in assay [4], 103%; in [5] it was 94.8%; in assay [6] it was -61.4% (active). Besides, the growth was -56.9% (active) in assay [19]; 85.5% in assay [8]; 57.6% in assay [9]; 86.9% in assay [10]; 2.83% (active) in [11]; -69.4% (active) in assay [12]. In addition, the growth is -4.9% (active) in assay [13]; 85.3% in [14]; 115% in assay [15]; 91.6% in assay [16]; -46.5% (active) in [17]; 54% in assay [18].
`CC(C)(C)CC(C)(C)Nc1c(-c2ccc3c(c2)OCO3)nc2cnccn12`: the growth was 97.7% in assay [1]; 90.1% in assay [2]; 101% in [3]; 97.9% in assay [4]; 97.2% in assay [5]; 70.3% in [6]. Moreover, the growth in assay [7] is 82.7%; in assay [8] it was 67.7%; in [9], 102%; in assay [10], 101%; in [11], 72%; in assay [12], 111%. Moreover, the growth in [13] is 83.9%; in assay [14] it was 84.1%; in [15], 86.2%; in assay [16], 91.5%; in assay [17] it was 101%; in assay [18] it was 45.9%.
Consider `O=C(CN1CCOCC1)Nc1ccc2ncnc(Nc3ccc(Oc4cccc(F)c4)c(Cl)c3)c2c1`, for which the growth in [1] was 96.7%; in [2], 89.8%; in assay [3], 20.1%; in [4], 84.9%; in assay [5] it was 80.2%; in assay [6] it was 67.4%. Further, the growth in [8] is 74.3%; in [9] it was 91.7%; in assay [10], 48.3%; in assay [11], 56.8%; in [12] it was 88.3%; in assay [13] it was 74.3%. Moreover, the growth in [14] is 70.9%; in assay [15], 84.2%; in assay [16], 85%; in assay [17], 89.1%; in assay [18] it was 74.5%.
For `O=c1nc2n(nc1/C=C/c1ccco1)CC(c1ccc(Cl)cc1)=NN2`, the growth is 93% in assay [1]; 100% in [2]; 84.2% in [3]; 82.9% in [4]; 108% in [5]; 87.6% in assay [6]. Also, the growth was 104% in assay [7]; 95.7% in assay [8]; 110% in assay [9]; 115% in assay [10]; 53.6% in assay [11]; 92% in assay [12]. Also, the growth is 117% in assay [13]; 109% in assay [14]; 97.9% in assay [15]; 104% in assay [16]; 104% in [17]; 104% in assay [18].
`Nc1c(Cl)cc([N+](=O)[O-])cc1Br`: the growth was 93% in [1]; 93.7% in [2]; 103% in assay [3]; 109% in assay [4]; 114% in assay [5]; 74.8% in [6]. Besides, the growth in assay [8] was 87.8%; in assay [9] it was 118%; in assay [10], 105%; in [11], 99.1%; in assay [12], 107%; in assay [13], 101%. The growth is 98.2% in assay [20]; 97.1% in assay [14]; 74% in assay [15]; 114% in assay [16]; 91.3% in assay [17]; 114% in [18].
